We go through six compounds from the supplement of paper PMC6992640.

Common to all, as to assay: cell viability (% of vehicle); higher = less cytotoxic
Common to all, as to settings: 10 µM; 72 h

Experiment [1] relates to HCI01 (cells of a triple-negative basal-like breast cancer xenograft).
Experiment [2] deals with HCI03 (cells of an ER-positive luminal breast cancer xenograft).
Experiment [3] concerns HCI09 (cells of a triple-negative luminal androgen receptor type breast cancer xenograft).
Experiment [4] deals with HCI11 (cells of an ER-positive luminal breast cancer xenograft).
The subject of experiment [5] is HCI13 (cells of an ER-positive luminal breast cancer xenograft).
Experiment [6] has as its system HCI16 (cells of a triple-negative basal-like breast cancer xenograft).
Experiment [7] deals with UCD52 (cells of a triple-negative basal-like breast cancer xenograft).
Experiment [8] has as its system WHIM2 (cells of a triple-negative basal-like breast cancer xenograft).
The subject of experiment [9] is WHIM30 (cells of a triple-negative basal-like breast cancer xenograft).

± gives the standard deviation of the averaged measurements.
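Further: PDX cells carrying CMV promoter-driven luciferase, viability read as total photon flux per second by IVIS imaging following D-luciferin, vehicle control 0.1% DMSO.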

On to `OCC(O)CN1CCN(c2ccccc2)CC1` (centres undefined) [Dropropizine], for which the cell viability in experiment [1] came out at 97.2 ± 14; in experiment [2], 129; in [3] it was 89.7 ± 11; in experiment [4], 90.3; in experiment [5], 66 ± 10; in experiment [6], 94.3. Also, the figures for the cell viability in experiment [7], in experiment [8] and in [9] were 98.7 ± 2.5, 99.3 ± 20 and 101.7 ± 0.4, respectively.

As for `COc1ccc(C2(C#N)CCC(C(=O)O)CC2)cc1OC1CCCC1` (centres undefined) [Cilomilast], the cell viability stood at 120 ± 9.7 in experiment [1]; 114 in [2]; 89 ± 22 in experiment [3]; 88.4 in [4]; 104 ± 9.8 in experiment [5]; 146 in experiment [6]. The cell viability in experiment [7] is 103 ± 12; in experiment [8], 117 ± 8.9; in experiment [9], 113.9 ± 0.63.

As to `CN(C)CCCN1c2ccccc2CCc2ccc(Cl)cc21.Cl` [Clomipramine HCl], the cell viability in experiment [1] was 102 ± 22; in [2] it was 108; in experiment [3], 74.2 ± 2.6; in experiment [4], 69.7; in experiment [5], 88.4 ± 10; in [6], 88.4. Besides, the cell viability in experiment [7] was found to be 61.1 ± 1.7; in [8], 58 ± 1.1; in [9], 94.4 ± 13.

Regarding `CNC(=C[N+](=O)[O-])NCCSCc1ccc(CN(C)C)o1.Cl` [Ranitidine], the cell viability in experiment [1] was 110 ± 5; in experiment [2], 125; in experiment [3] it was 112 ± 1.9; in experiment [4] it was 103; in experiment [5] it was 122 ± 6.4; in experiment [6] it was 122. In addition, the cell viability in [7] is 89.9 ± 9.7; in experiment [8], 85.6 ± 2.9; in experiment [9], 113 ± 11.

Regarding `CN1CCC(=C2c3ccccc3CCc3sccc32)CC1.O=C(O)CC(O)C(=O)O` [Pizotifen Malate], the cell viability in experiment [1] amounted to 100 ± 41; in experiment [2] it was 105; in [3] it was 74.7 ± 3.8; in [4] it was 97.9; in [5] it was 167 ± 21; in [6] it was 111. The cell viability in experiment [7] was 82.7 ± 2.5; in experiment [8], 68.9 ± 11; in experiment [9] it was 173.9 ± 0.85.

Turning to `CCc1nc(N)nc(N)c1-c1ccc(Cl)cc1` [Pyrimethamine], the cell viability in [1] is 111 ± 6.4; in [2], 129; in experiment [3] it was 81.6 ± 8.9; in experiment [4], 121; in [5], 105 ± 12; in experiment [6] it was 109. For the same compound, the figures for the cell viability in experiment [7], in experiment [8] and in experiment [9] were 75.2 ± 2.4, 119 ± 4.7 and 104 ± 1.9, respectively.
